Measurements from PubChem BioAssay (NCI).
The panel holds about 83,000 compounds, 20% with a hit somewhere; the sample as a whole holds those more often.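 Activity criterion: percent growth below 10, measured after cells in 96-well plates were exposed to a single compound concentration for 48 hours.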 Calls of active or inactive are those of the source.

What follows are compounds tested on SR leukemia (assay: NCI-60 one-dose screen, 48 h (100 = growth as untreated, 0 = no growth, -100 = all killed)). Details: 10 µM unless noted.
Procedure: Growth inhibition of the SR human tumor cell line is measured as a screen for anti-cancer activity. Cells are grown in 96 well plates and exposed to the test compound for 48 hours. Compounds are tested at a single concentration, which is 10^-5 M for most compounds. The reported endpoint is percent growth (GI% or GIPRCNT), where numbers from 0 - 100% represent growth inhibition, and numbers from -100% - 0 represent cell death. For example, a value of 40 represents 60% growth inhibition. A value of 0 means no net growth occurred over the course of the experiment. A value of -40 indicates 40% of cells at the beginning of the experiment died by the end of the experiment. A value of -100 means all cells are dead at the end of the experiment.
NCI-60 Human Tumor Cell Lines Screen was performed using the standard one-dose NCI protocol, which is described in more detail at https://dtp.cancer.gov/discovery_development/nci-60/default.htm.
Compounds with GIPRCNT values below 10 were considered active. Activity score was based on GIPRCNT using the following formula: […]
Score is 0 for GIPRCNT values of 100 or above, 50 for GIPRCNT values of 0, and 100 for GIPRCNT values of -100.

| SMILES | growth |
| --- | --- |
| CC1(C)Oc2cc3oc(=O)ccc3cc2C[C@@H]1OCCOS(=O)(=O)c1ccc(C#N)cc1 | 107% (inactive) |
| Cc1[nH]n(C(=S)Nc2nc3cc(Cl)c(F)cc3s2)c(=O)c1N=Nc1ccc(F)c(Cl)c1 | -45.2% (active) |
| O=C(Nc1ccc(Cl)c(Cl)c1)O/N=C\c1c(Cl)ccc([N+](=O)[O-])c1Cl | -23.7% (active) |
| CCCC[N+](C)(N)CCCC | 92.1% (inactive) |
| Cc1ccc([C@@H]2C[C@H](O)Cc3ccccc3N2)s1 | 96.4% (inactive) |
| Cn1c2c(cc(S(=O)(=O)c3ccccc3)c1=O)CCc1c-2cnn1-c1ccc(Cl)cc1 | 52% (inactive) |
| CNCCCNCCCCNCCCN1C(=O)c2ccc3c4c(ccc(c24)C1=O)C(=O)N(CCCNCc1ccccc1OC)C3=O | 12% (inactive) |
| CC(=O)Nc1ccc(S(=O)(=O)Cl)cc1 | 86.8% (inactive) |
| COC1=CC(c2ccc[nH]2)=N/C1=C\c1[nH]c(C)c(C(=O)CCCCC(=O)NC(C)(C)C)c1C | 83.4% (inactive) |
| CC1CCCCC[N+]12CCCC2 (stereo not given) | 91.7% (inactive) |
| CC([C@H]1CCC2C3CCC4C[C@@H](N)CC[C@]4(C)C3CC[C@@]21C)N(C)C (stereo not given in full) | 18.5% (inactive) |
| CC(O)CCC(C)[N+](=O)[O-] (stereo not given) | 95.8% (inactive) |
| CCOc1ccccc1/C=N\N=C(N/N=C/c1ccccc1OCC)N/N=C/c1ccccc1OCC | 15.7% (inactive) |
| O=C1C=C(OCC=C(C(F)(F)F)C(F)(F)F)c2ccccc2C1=O | -19.7% (active) |
| CCCCCCCCCCCCCCCCCC1=NCCN1CS(=O)(=O)O | -3.33% (active) |
| FC(F)(F)c1cccc(-c2[nH]ncc2-c2nnnn2-c2ccccc2)c1 | 25.6% (inactive) |
| CCCNC(=O)Oc1ccc(/C(=C(/C)Cc2ccc(OC)cc2)c2ccc(OCCN3CCCCC3)cc2)cc1 | 3.39% (active) |
| c1cc[c]([Bi]([c]2ccccc2)[c]2ccccc2)cc1 | 102% (inactive) |
| O=Nc1ccc(O)c2ccccc12 | 11.5% (inactive) |
| CCOC(=O)CCCCCCCCC(=O)OCC | 106% (inactive) |

| SMILES | growth |
| --- | --- |
| COC(=O)c1ccc2[nH]c(O)c(C(=Nc3ccc(N(C)C(=O)CN4CCN(C)CC4)cc3)c3ccc4c(c3)OCO4)c2c1 | 0.377% (active) |
| COc1ccc(OC)c(Cn2cc3c(c2-c2ccccc2)CCc2cnoc2-3)c1 | 22% (inactive) |
| CCN(CC)C(=O)C1(C)CCCC2(C)c3cc(OC(C)=O)ccc3CCC12 (stereo not given) | 62.8% (inactive) |
| O=C(CCCC(=O)Nc1ccc(Cn2nnc3cc(Cl)c(Cl)cc32)cc1)Nc1ccc(CN2N=NC3C=C(Cl)C(Cl)=CC32)cc1 (stereo not given) | 79.2% (inactive) |
| O=C(NCCO)C(F)(F)F | 98.7% (inactive) |
| CC/C(=N\Nc1nc2ccccc2n1C)c1ccccn1 | 3.71% (active) |
| CN1C(=O)C(=Cc2coc3ccc(Br)cc3c2=O)C(=O)N(C)C1=O | 126% (inactive) |
| O=C(N/N=C/c1coc2ccccc2c1=O)c1cc2oc(-c3ccccc3)cc2[nH]1 | 87.7% (inactive) |
| COc1cc(OC)c(NC(=O)n2ncc3cc(Nc4ncnc5ccccc45)ccc32)cc1Cl | 89.6% (inactive) |
| NCCCOc1cc2ccccc2cc1C(=O)Nc1ccc(Cl)cc1OC(=O)c1cc2ccccc2cc1OCCCN | -47.5% (active) |
| CCC(C)[C@H](NC(=O)Nc1cc(C(F)(F)F)cc(C(F)(F)F)c1)C(=O)N[C@@H](Cc1cn(C)cn1)C(=O)OC (stereo not given in full) | -37.8% [100 µM] (active) |
| CCCCCCNc1nc(N2CCOCC2)c2[nH]c(NCCCCCC)nc2n1 | -29.2% (active) |
| Oc1ccccc1\C=N/N=C/C=C/c1ccccc1 | 71.9% (inactive) |
| Clc1ccc(N/N=C(\c2ccccc2)c2ccccn2)nc1 | 1.95% (active) |
| CCn1cnc(C[C@H](NC(=O)[C@@H](NC(=O)Nc2cc(C(F)(F)F)cc(C(F)(F)F)c2)C(C)C)C(=O)OC)c1 | -35.5% [100 µM] (active) |
| CC(C)(C)c1ccc(OCCOC(=O)CBr)cc1 | 44.7% (inactive) |
| O=C1/C(=C\c2cn(-c3nc(N4CCOCC4)nc(N4CCOCC4)n3)c3ccccc23)c2ccccc2N1c1c(Cl)cccc1Cl | 27.4% (inactive) |
| N=C(N)N=Nc1ccc(NN=C(N)N)c2ccccc12 | 109% (inactive) |
| Cc1ccc(S(=O)(=O)N/N=C2\CC3CCC2C3)cc1 (stereo not given) | 103% (inactive) |
| CC(=O)OCC(=O)[C@@]1(O)[C@H](C)C[C@H]2[C@@H]3C=C(C)C4=Cc5c(cnn5-c5ccc(F)cc5)C[C@]4(C)[C@H]3[C@@H](O)C[C@@]21C | 0.104% (active) |
